Bioassay records: PubChem, Broad Institute
Hits are enriched below; roughly 3.1% of the tested compounds scored in any of these assays.
ERAP1 inh: human ERAP1 aminopeptidase inhibitors, primary screen, biochemical, single point, plate reader; AID 652197, 2013; actives 0.15% (n = 340,000); recombinant ERAP1, Leu-AMC fluorescence, 60 min; inhibition, % at 10.7 µM;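 active means mean replicate inhibition of at least 30%, or all replicates individually reaching that 30% level; inactive means mean below 30% and not every replicate reaching it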;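 further: 0% = neutral control wells and 100% = L-leucinethiol positive control wells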
FGF22 binding: binders of human FGF22 protein, primary screen, FGF22 synaptogenesis inhibitor project, biophysical, thermal shift, single point. Fibroblast growth factor 22 (Homo sapiens), Q9HCT0. recombinant FGF22 thermal shift, SYPRO orange fluorescence; percent of sucrose octasulfate shift, DMSO zero. activity (Tm shift, normalised), % at 9.99 µM. actives 1.5% (n = 340,000). AID 651658, 2012;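 active means mean Tm shift, scaled 0 neutral to 100 positive control, at about 1.3% or above, every replicate too, limit read from the data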
Target sequence (Q9HCT0 whole entry, looked up): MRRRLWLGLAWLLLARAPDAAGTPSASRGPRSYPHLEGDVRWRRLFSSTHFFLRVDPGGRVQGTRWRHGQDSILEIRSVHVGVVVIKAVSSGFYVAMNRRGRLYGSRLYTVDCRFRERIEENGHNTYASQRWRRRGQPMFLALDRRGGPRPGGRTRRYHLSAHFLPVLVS
Casp6 inh: human caspase-6 inhibitors, primary screen, biochemical, VEID-R110 fluorescence, single point, set 2; P55212; purified caspase-6, Z-VEID-R110 cleavage fluorescence; inhibition, % at 12.5 µM; actives 0.53% (n = 350,000);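 active means mean inhibition across replicates at least about 35%, with every replicate also reaching that limit, limit read from the data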;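 further: 0% = median of neutral control wells and 100% = no fluorescence left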
SIRT5 inh: SIRT5 desuccinylase inhibitors, primary screen, biochemical, fluorescence imaging, single point, set 5 | NAD-dependent protein deacylase sirtuin-5, mitochondrial (Homo sapiens), Q9NXA8 | Purified SirT5, succinyl-peptide AMC, trypsin-coupled fluorescence | inhibition, % at 15 µM | actives 1.1% (n = 330,000); in the data active means inhibition above about 15%
Target sequence (Q9NXA8 whole entry, looked up): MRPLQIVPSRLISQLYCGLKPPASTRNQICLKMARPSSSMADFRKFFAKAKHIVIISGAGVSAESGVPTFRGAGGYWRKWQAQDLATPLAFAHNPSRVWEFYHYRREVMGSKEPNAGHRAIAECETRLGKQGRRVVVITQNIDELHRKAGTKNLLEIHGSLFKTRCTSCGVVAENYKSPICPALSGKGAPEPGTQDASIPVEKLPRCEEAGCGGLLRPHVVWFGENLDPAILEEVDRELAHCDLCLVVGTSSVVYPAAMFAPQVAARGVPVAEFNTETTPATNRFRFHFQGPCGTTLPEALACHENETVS
* hit, by the source's call; ! = a repeat was not active.

O=C(Cc1ccccn1)N1CC2(C1)[C@@H](c1ccccc1)[C@@H](CO)N2Cc1ccccn1 was read as ERAP1 inh -2, FGF22 binding 0, Casp6 inh 0 and SIRT5 inh -1.
Screening CN1CC(C(=O)c2ccc(Cl)cc2)C(c2ccccc2)C1 (stereo unspecified) returned ERAP1 inh -6, FGF22 binding 0, Casp6 inh -7 and SIRT5 inh 27*.
Screening O=C(Cc1ccccc1)N1C[C@H]2[C@@H](c3ccccc31)[C@@H](CO)N2Cc1ccccc1 returned FGF22 binding 1 and SIRT5 inh -2.
`COC(=O)[C@@H]1[C@@H](CO)[C@@H]2Cn3c(ccc(/C=C/c4ccccc4)c3=O)[C@H]1N2CC1CCCC1` gave ERAP1 inh 0, FGF22 binding 0, Casp6 inh -3 and SIRT5 inh -33.
`CN1C(=O)NC(=O)C(N=Nc2ccc(Cl)cc2)C1=O` (stereo unspecified) gave ERAP1 inh 0, FGF22 binding 0, Casp6 inh 47* and SIRT5 inh -5.
Screening CCOC(=O)C1=C(NC(=S)NC(=O)c2ccccc2)c2ccccc2CC12CCCC2 returned ERAP1 inh 15, FGF22 binding 0, Casp6 inh -1 and SIRT5 inh 35*.
CCCN1[C@@H]2Cn3c(ccc(-c4cccc(OC)c4)c3=O)[C@H]1[C@@H](C(=O)OC)[C@@H]2CO was read as ERAP1 inh -1, Casp6 inh 0 and SIRT5 inh -8.
For CC12Cc3cn[nH]c3C=C1CCC1C2CCC2(C)C1CCC2(C)O (stereo unspecified) the results were ERAP1 inh -4, FGF22 binding 0, Casp6 inh -6 and SIRT5 inh 35*.
`O=P(O)(O)CN1CCNCCN(CP(=O)(O)O)CCNCC1` gave ERAP1 inh 14, FGF22 binding 43* and Casp6 inh -48.
Screening OC1/C(=C/c2ccc(Cl)cc2Cl)N2CCC1CC2 (stereo unspecified) returned ERAP1 inh -7, FGF22 binding 0, Casp6 inh 0 and SIRT5 inh 2.
`CC(C)[N+](C)(CCC(C(N)=O)(c1ccccc1)c1ccccc1)C(C)C` gave ERAP1 inh 96*, FGF22 binding 0, Casp6 inh -9 and SIRT5 inh -4.
`COc1ccc(N2C(=O)NC(=O)/C(=C/c3ccc([N+](=O)[O-])s3)C2=O)cc1` gave ERAP1 inh 5, FGF22 binding 0, Casp6 inh 30 and SIRT5 inh 16*.
`CN(C)c1ccc(/C=C2/C(=O)NC(=O)N(Cc3ccco3)C2=O)cc1` gave ERAP1 inh 15, FGF22 binding 0, Casp6 inh 81* and SIRT5 inh 31*.
Screening O=C(O)[C@H]1[C@H](CO)[C@H]2Cn3c(ccc(-c4cncnc4)c3=O)[C@@H]1N2C(=O)NC1CCCC1 returned ERAP1 inh 0, FGF22 binding 0, Casp6 inh 0 and SIRT5 inh -18.
Screening COc1cccc(C(=O)C2CCCN(Cc3ccon3)C2)c1 (stereo unspecified) returned ERAP1 inh 1, FGF22 binding 0, Casp6 inh 3 and SIRT5 inh -7.
`O=C(Cc1ccccn1)N1CCCCN2[C@H](CO)[C@@H](c3ccc(-c4ccccc4)cc3)[C@@H]2C1` gave ERAP1 inh -2, FGF22 binding 0, Casp6 inh -1 and SIRT5 inh 3.
For COc1c(C)cc(C(=O)C2CCCN(C3CCOCC3)C2)cc1C (stereo unspecified) the results were ERAP1 inh -2, FGF22 binding 43*, Casp6 inh -1 and SIRT5 inh 0.
`C[C@]12CCC3C(CC[C@H]4C[C@@H](O)CC[C@]34C)C1C[C@@H](Br)[C@@H]2O` (stereo partly specified) gave ERAP1 inh 0, FGF22 binding 0, Casp6 inh 0 and SIRT5 inh 23*.
OC1/C(=C/c2ccc(F)cc2)N2CCC1CC2 (stereo unspecified) was read as ERAP1 inh -3, FGF22 binding 43*, Casp6 inh -5 and SIRT5 inh -4.
Screening O=C1NC(=O)N(CCC2=CCCCC2)C(=O)/C1=C\c1cccs1 returned ERAP1 inh 4, FGF22 binding 0, Casp6 inh 37* and SIRT5 inh 4.
Screening O=C(Cc1ccccn1)N1CCCCN2[C@H](CO)[C@@H](c3ccc(-c4ccccc4F)cc3)[C@@H]2C1 returned ERAP1 inh 1, FGF22 binding 0, Casp6 inh -2 and SIRT5 inh -2.
Screening CNC(=O)OCCc1n(C)cc[n+]1C returned ERAP1 inh 102*, FGF22 binding 0, Casp6 inh 10 and SIRT5 inh -2.
For COC(=O)[C@@H]1[C@@H](CO)[C@@H]2Cn3c(ccc(-c4ccccc4F)c3=O)[C@H]1N2C(=O)C1CC1 the results were ERAP1 inh 0, FGF22 binding 0, Casp6 inh -3 and SIRT5 inh -5.
`CCN(CC)c1ccc(/C=C2\C(=O)NC(=O)N(CC3CCCO3)C2=O)cc1` (stereo unspecified) gave ERAP1 inh 2, FGF22 binding 43*, Casp6 inh 2 and SIRT5 inh 2.
Cc1ccccc1-c1ccc([C@H]2[C@@H](CO)N3CCCCN(C(=O)Cc4ccccn4)C[C@H]23)cc1 was read as ERAP1 inh 3, FGF22 binding 0, Casp6 inh 0 and SIRT5 inh -6.
COc1ccc(C(=O)C2CCCN(Cc3ccccn3)C2)c(OC)c1 (stereo unspecified) was read as ERAP1 inh -6, FGF22 binding 43*, Casp6 inh 0 and SIRT5 inh 3.
For Cn1cccc1/C=C1\C(=O)NC(=O)N(CCC2=CCCCC2)C1=O the results were ERAP1 inh 2, FGF22 binding 0, Casp6 inh 3 and SIRT5 inh -1.
`C[C@H]1CN([C@@H](C)CO)C(=O)c2c(c3ccccc3n2C)-c2ccccc2CO[C@@H]1CN(C)C(=O)Oc1ccccc1` gave ERAP1 inh 0, Casp6 inh 2 and SIRT5 inh 6.
`C[C@@H]1CN([C@H](C)CO)C(=O)CCCn2nncc2CO[C@H]1CN(C)C(=O)Oc1ccc2ccccc2c1` gave ERAP1 inh -2, FGF22 binding 43*!, Casp6 inh -3 and SIRT5 inh 3.
COC(=O)[C@H]1[C@H](CO)[C@H]2Cn3c(ccc(/C=C/c4ccccc4)c3=O)[C@@H]1N2CC1CCCC1 was read as ERAP1 inh -20, FGF22 binding 0, Casp6 inh 3 and SIRT5 inh -31.
COc1ccc(C(=O)C2CCCN(Cc3cnc(C)s3)C2)c(OC)c1 (stereo unspecified) was read as ERAP1 inh 0, FGF22 binding 0, Casp6 inh 2 and SIRT5 inh 3.
